Assay outcomes from PubChem.
The list is not random: actives were taken first. Their share in the collection is about 1.2%.
MEP2 TOR yeast: yeast TOR pathway MEP2-GFP modulation | 0.51% of 330,000 active | S. cerevisiae MEP2-GFP strain, flow cytometry GFP, 3 h; 100% = DMSO control level | GFP response vs DMSO, % at 10 µM | AID 2016;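 active means GFP response versus DMSO above a set limit, roughly screen mean plus 3 SD, cut at about 180% in these data; inconclusive means fewer than 70 cells counted for a yeast strain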;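 further: median GFP fluorescence of the barcode-gated MEP2-GFP cells per well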
LAP4 TOR yeast: alters LAP4-GFP fluorescence in TOR pathway yeast screen; S. cerevisiae LAP4-GFP multiplex, flow cytometry GFP, 3 h; median GFP as percent of DMSO wells; GFP response vs DMSO, % at 10 µM; 0.34% of 320,000 active;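 active means GFP response vs DMSO above a set limit, about the screen mean plus 3 SD, cut at about 150% in these data; inconclusive means under 70 cell events counted for the yeast strain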
DSG3 Ab inh: inhibitors of pemphigus antibody binding to human desmoglein-3 | DSG3-coupled beads, scFv-anti-DSG3-GFP binding, flow cytometry; stronger effect = lower value | binding (percent of control), % at 10 µM | 0.48% of 310,000 active;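 active means binding more than 3 SD below its plate's average and above zero; inconclusive means below that plate limit but binding exactly zero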;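 further: hits lower antibody fragment binding to DSG3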
Target sequence (P32926 whole entry, looked up, the tested form may be a part): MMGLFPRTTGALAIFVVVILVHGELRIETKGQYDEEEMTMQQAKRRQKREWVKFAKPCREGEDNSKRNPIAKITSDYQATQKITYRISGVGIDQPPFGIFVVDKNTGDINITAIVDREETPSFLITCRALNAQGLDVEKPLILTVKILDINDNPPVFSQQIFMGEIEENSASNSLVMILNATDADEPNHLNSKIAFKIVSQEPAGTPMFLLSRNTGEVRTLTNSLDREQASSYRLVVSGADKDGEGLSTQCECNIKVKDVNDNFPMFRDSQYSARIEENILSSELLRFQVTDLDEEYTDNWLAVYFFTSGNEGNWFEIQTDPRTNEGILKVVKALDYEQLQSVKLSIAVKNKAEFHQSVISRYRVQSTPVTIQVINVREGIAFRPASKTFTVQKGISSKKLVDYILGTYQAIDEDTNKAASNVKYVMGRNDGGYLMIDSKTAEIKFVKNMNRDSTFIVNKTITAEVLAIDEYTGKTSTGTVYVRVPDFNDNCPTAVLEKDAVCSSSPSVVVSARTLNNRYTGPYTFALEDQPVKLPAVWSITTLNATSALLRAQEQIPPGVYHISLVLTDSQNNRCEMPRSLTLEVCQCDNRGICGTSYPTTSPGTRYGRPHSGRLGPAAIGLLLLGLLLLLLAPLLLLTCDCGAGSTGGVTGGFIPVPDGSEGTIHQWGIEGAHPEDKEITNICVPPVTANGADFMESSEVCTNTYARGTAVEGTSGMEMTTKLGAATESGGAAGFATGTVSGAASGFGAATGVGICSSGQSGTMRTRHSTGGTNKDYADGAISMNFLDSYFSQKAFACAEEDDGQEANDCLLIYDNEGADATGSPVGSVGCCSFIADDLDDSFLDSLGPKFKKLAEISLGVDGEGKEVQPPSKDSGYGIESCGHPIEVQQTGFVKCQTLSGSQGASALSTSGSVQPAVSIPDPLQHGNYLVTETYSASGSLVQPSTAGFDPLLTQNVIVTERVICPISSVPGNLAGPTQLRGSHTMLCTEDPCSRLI
AGP1 TOR yeast: alters AGP1-GFP fluorescence in TOR pathway yeast screen; S. cerevisiae AGP1-GFP multiplex flow cytometry, 3 h; GFP as percent of DMSO wells; GFP response vs DMSO, % at 10 µM; 0.02% of 320,000 active; AID 2066;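 active means GFP response relative to DMSO above a set limit, near screen average plus 3 SD, cut at about 150% in these data; inconclusive means fewer than 70 cells counted for the yeast strain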;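 further: median GFP channel fluorescence of the gated AGP1 strain per well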
CIT2 TOR yeast: alters CIT2-GFP fluorescence in TOR pathway yeast screen | AID 2029 | 0.065% of 320,000 active | GFP response vs DMSO, % at 10 µM | S. cerevisiae CIT2-GFP strain, flow cytometry, 3 h; 100 means same as DMSO wells;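 active means GFP response relative to DMSO above a set limit, near the screen mean plus 3 SD, cut at about 150% in these data; inconclusive means Fewer than 70 cells measured for a yeast strain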;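 further: ratio of well median GFP fluorescence to mean of DMSO wells on the plate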
RPL19A-GFP yeast: modulators of TOR pathway RPL19A-GFP in S. cerevisiae; percent response vs DMSO, % at 10 µM; S. cerevisiae RPL19A-GFP strain, flow cytometry, 3 h; stronger effect = lower value; AID 2025; 0.3% of 330,000 active;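 active means percent response vs DMSO below 50%; inconclusive means fewer than 70 events counted for the yeast strain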;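 further: median channel GFP fluorescence of the barcoded RPL19A-GFP strain; lower means less RPL19A-GFP as with rapamycin TOR inhibition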
Large screens that a line does not name were inactive; [ ] = remark or other dose.

Cc1cc(C)cc(-c2nnc(SCC(=O)c3ccc4c(c3)OCCO4)o2)c1	none
NNC(=O)c1ccc(CSc2nc3ccccc3[nH]2)cc1	AGP1 TOR yeast inconclusive, CIT2 TOR yeast inconclusive, RPL19A-GFP yeast 45[may fluoresce violet]
Cc1cn([C@H]2C[C@H](O)[C@@H](CNCc3ccc(F)c(N4CCOCC4)c3)O2)c(=O)[nH]c1=O	none (no result: MEP2 TOR yeast, LAP4 TOR yeast, AGP1 TOR yeast, CIT2 TOR yeast, RPL19A-GFP yeast)
COc1ccc(/C=N/OCC(=O)NCC(C)C)c(OC)c1	none
c1ccc(-c2cc(NCCN3CCCCC3)c3ccccc3n2)cc1	none
C=CCSc1nc2ccccc2c2nc(-c3ccccc3)nn12	DSG3 Ab inh 2.7
O=C1OCCN1C(=O)[C@H]1[C@H](c2ccc(F)cc2)C(c2ccc(F)cc2)=NN1c1ccc(Br)cc1	MEP2 TOR yeast 383[may fluoresce violet], CIT2 TOR yeast inconclusive
NS(=O)(=O)c1ccc(CCNC(=O)C2CCN(C(=O)Nc3ccccc3)CC2)cc1	DSG3 Ab inh 57
COc1ccc(Nc2cnn(-c3nc4ccccc4s3)c(=O)c2Cl)cc1	MEP2 TOR yeast 181
CCOc1ccc(-c2c(C(=O)N/N=C/c3ccco3)nnn2-c2nonc2N)cc1	DSG3 Ab inh 3.4
COc1ccc(Nc2nc(-c3cccc([N+](=O)[O-])c3)nc3ccccc23)c(OC)c1	none
O=C(COC(=O)CSc1ccc([N+](=O)[O-])cc1)NCCc1ccccc1	none
COc1ccc(CNC(=O)C2CCC(CNS(=O)(=O)c3cccs3)CC2)cc1 (configuration not stated)	none
COc1ccc(OC)c(C2C(C(=O)Nc3nc4ccccc4s3)=C(C)NC3=C2C(=O)CCC3)c1 (configuration not stated)	MEP2 TOR yeast 183
CCNc1c([N+](=O)[O-])c(=O)n(CC)c2ccccc12	none
N#Cc1ccccc1Sc1ccccc1C(=O)OCC(=O)N1CCN(C(=O)c2ccco2)CC1	MEP2 TOR yeast 207[may fluoresce violet], AGP1 TOR yeast inconclusive, CIT2 TOR yeast inconclusive, RPL19A-GFP yeast 15[may fluoresce violet]
C=CCNC(=O)CCC(=O)NNc1nc2ccccc2c2nc(-c3ccccc3)nn12	none
COC(=O)c1ccc(/C=C(\C#N)c2nc3ccccc3s2)cc1	none
Cn1c(=O)oc2cc(S(=O)(=O)N3CCC(C(=O)NCC4COc5ccccc5O4)CC3)ccc21 (configuration not stated)	DSG3 Ab inh -15
CC(C)OC(=O)CSc1nc2c(cc1C#N)CCCCC2	DSG3 Ab inh 87
COc1ccccc1N1CCN(c2cc(=O)n(Cc3ccc(F)cc3)c(=O)[nH]2)CC1	DSG3 Ab inh 69
COc1cc2c(cc1OC)C(C)N(C(=O)c1cccc([N+](=O)[O-])c1)CC2 (configuration not stated)	none
NS(=O)(=O)c1ccc(-c2ccc(/C=C3\SC(=S)N(C4CCS(=O)(=O)C4)C3=O)o2)cc1 (configuration not stated)	DSG3 Ab inh 77
Cc1ccc(C)c(-n2sc3ccc(F)cc3c2=O)c1	DSG3 Ab inh 55
COC(=O)c1ccc(CSc2nc3ccc(Cl)cc3[nH]2)o1	none (no result: RPL19A-GFP yeast)
CCOC(=O)c1sc(-c2cccc(C(F)(F)F)c2)nc1O	none
CCc1ccc(N(C(C)=O)c2nc(CCl)cs2)cc1	DSG3 Ab inh 87
N#C/C(=C/c1ccc(N2CCOCC2)o1)c1ccc(Br)cc1	LAP4 TOR yeast 167
CC(=O)c1ccc2c(c1)OCCOCCOCCO2	MEP2 TOR yeast 575[may fluoresce violet], AGP1 TOR yeast inconclusive, CIT2 TOR yeast inconclusive, RPL19A-GFP yeast 47[may fluoresce violet]
CCc1oc2ccccc2c1C(=O)CCN1CCCCC1	LAP4 TOR yeast 154
O=C1CN(c2ccc(Cl)cc2)C(=O)CN1NC(=S)Nc1ccc(Cl)cc1	DSG3 Ab inh 61
Cc1nc(Nc2ccccc2F)c2oc3ccccc3c2n1	none
Cc1ccc(NC(=O)c2cc(NC(=O)c3ccco3)ccc2N2CCCCC2)cc1	MEP2 TOR yeast 371.2[may fluoresce violet], AGP1 TOR yeast inconclusive, CIT2 TOR yeast inconclusive, RPL19A-GFP yeast 27.2[may fluoresce violet]
